Screens as filed in PubChem.
Rows were chosen to be rich in hits. Some 3.5% of all compounds tested hit in one or more screens of this group.
TMEM16A inh: inhibitors of mouse TMEM16A calcium-activated chloride channel | Q8BHY3 | HEK293 TMEM16A/YFP iodide influx fluorescence, ionomycin | normalized B-score (activity score, 25-100; higher = stronger inhibition) at 10 µM | 1.2% of 310,000 active;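 active = ratio plate-corrected score three or more library SD toward inhibition, starting fluorescence score within five deviations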;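 also: score derived from kinetic fluorescence span divided by baseline fluorescence per well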
Target sequence (Q8BHY3 whole entry, looked up): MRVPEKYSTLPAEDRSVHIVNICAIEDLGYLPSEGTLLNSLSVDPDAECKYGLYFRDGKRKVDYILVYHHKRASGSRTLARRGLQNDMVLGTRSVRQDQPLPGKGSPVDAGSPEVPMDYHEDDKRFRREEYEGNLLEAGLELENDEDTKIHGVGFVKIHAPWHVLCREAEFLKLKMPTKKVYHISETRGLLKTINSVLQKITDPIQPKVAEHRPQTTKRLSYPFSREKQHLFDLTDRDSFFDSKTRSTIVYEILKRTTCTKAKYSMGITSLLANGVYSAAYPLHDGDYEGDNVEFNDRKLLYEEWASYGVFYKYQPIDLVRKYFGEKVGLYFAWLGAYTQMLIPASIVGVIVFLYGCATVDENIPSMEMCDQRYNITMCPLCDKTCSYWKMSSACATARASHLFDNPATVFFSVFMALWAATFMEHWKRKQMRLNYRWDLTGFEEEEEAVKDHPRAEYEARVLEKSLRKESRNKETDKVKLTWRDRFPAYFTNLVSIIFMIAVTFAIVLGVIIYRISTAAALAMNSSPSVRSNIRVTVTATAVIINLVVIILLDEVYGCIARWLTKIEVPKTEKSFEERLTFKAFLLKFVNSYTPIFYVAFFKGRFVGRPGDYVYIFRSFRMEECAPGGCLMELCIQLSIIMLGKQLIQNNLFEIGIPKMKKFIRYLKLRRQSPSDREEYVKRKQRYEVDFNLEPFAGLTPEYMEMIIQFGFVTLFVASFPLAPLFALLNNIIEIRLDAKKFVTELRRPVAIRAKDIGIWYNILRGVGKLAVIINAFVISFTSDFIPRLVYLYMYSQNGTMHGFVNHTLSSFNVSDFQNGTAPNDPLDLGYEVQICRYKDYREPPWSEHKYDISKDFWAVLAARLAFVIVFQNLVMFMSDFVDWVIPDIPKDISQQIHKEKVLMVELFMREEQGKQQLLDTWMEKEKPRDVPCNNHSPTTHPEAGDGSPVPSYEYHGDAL
KCNK3 block: human KCNK3 channel inhibition, primary screen; O14649; CHO-KCNK3 thallium flux, FluxOR fluorescence; active compounds read low; B-score at 10 µM; 0.84% of 340,000 active; AID 602410;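 active = B-score under library mean minus 4 SD, starting fluorescence ratio at most library mean plus 5 SD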;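 also: more negative B-score means stronger inhibition of thallium flux through KCNK3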
Kir21 block: inhibitors of mouse Kir2.1 inward-rectifier potassium channel; P35561; 0.85% of 310,000 active; HEK293-Kir2.1, FluxOR thallium flux fluorescence; active compounds read low; AID 1672; B-score at 10 µM;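 active = fluorescence ratio B-score at or below minus 3 SD of library scores, with starting-brightness B-score within 2 SD, cut at about -4.2 in these data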;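 also: channel flux triggered by added potassium and thallium sulfate stimulus; B-score of peak minus minimum fluorescence over baseline after thallium stimulus; more negative B-score means stronger Kir2.1 block with less thallium influx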
KCNK9 inh: blocks the human KCNK9 two-pore domain potassium channel; B-score at 10 µM; 1.2% of 310,000 active; Q9NPC2; HEK293 KCNK9, FluxOR thallium flux fluorescence; active compounds read low;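 active = ratio B-score over 3 SD below the library mean, with starting fluorescence within 5 SD of its mean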;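 also: negative B-score means less thallium flux so channel inhibition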
ANO1 activ: activates or potentiates the mouse TMEM16A chloride channel; AID 623877; B-score at 10 µM; 0.3% of 340,000 active; Q8BHY3; HEK293 TMEM16A/YFP-H148Q/I152L, iodide quench fluorescence; active compounds read low;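 active = fluorescence-ratio B-score plate-corrected deviation score at least 3 library SD below zero, with starting fluorescence score within 5 deviations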;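 also: channel opened by trigger with iodide after compound preincubation; score built on the fluorescence ratio of max minus min over baseline; more negative score means more quench and so TMEM16A activation or potentiation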
KCNK9 block conf: confirmation of human KCNK9 potassium channel inhibitors; shares compounds with KCNK9 inh; HEK293 KCNK9 cells, FluxOR thallium flux fluorescence; inhibition, % at 10 µM; 43% of 4,900 active; AID 492992;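 active = thallium signal inhibited by more than 5 SD of the compound-free buffer control wells, on both duplicate plates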;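 also: 0% = assay buffer control wells without compound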
Kir21 sel: tests whether KCNK9 modulators also affect mouse Kir2.1; shares compounds with KCNK9 inh; Kir2.1 cells, FluxOR thallium flux fluorescence; inhibition, % at 10 µM; 4% of 4,900 active;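 active = thallium signal drop more than 5 SD beyond the mean of the no-compound control wells, seen in both duplicate plates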;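 also: signal is fluorescence rise after thallium addition divided by baseline fluorescence; plate controls were assay buffer only for no effect and full block by chlorpromazine control for full effect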
HEK293 Tl ctr: second counter-screen for KCNK9 modulators: effect in non-induced cells. non-induced KCNK9-HEK293, FluxOR thallium flux. 40% of 4,900 active. shares compounds with KCNK9 inh. inhibition, % at 10 µM;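 active = thallium signal drop beyond 5 SD of the untreated control mean, on both duplicate plates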;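 also: plate controls were buffer only IC0 wells for no effect and SID17386958 at its maximal inhibitory level for full effect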
* marks the source's active call; other numbers are inactive results; i = inactive; x = no result shown; ! = not confirmed by another sample.

SMILES	TMEM16A inh	KCNK3 block	Kir21 block	KCNK9 inh	ANO1 activ	KCNK9 block conf	Kir21 sel	HEK293 Tl ctr
COc1ccc(-c2[nH]ncc2/C=C(/C#N)C(=O)NC2CCCCC2)cc1	i	i	-1	i	i	i	i	i
c1ccc(Cn2nnc(CNc3ccccc3)c2-c2c(CNc3ccccc3)nnn2Cc2ccccc2)cc1	i	i	0.98	-17*	i	64%*	i	36%*
CCCOc1cccc(C(=O)NC(=S)Nc2cccc(C(F)(F)F)c2)c1	i	i	-0.14	i	i	i	i	i
CCCCCCCCCCCCCCCCn1cc[n+](C)c1	25*!	-12*!	-3.9	-12*!	i	62%*	44%*	26%*
Cc1cc(C)nc(/N=C(\N)Nc2ccc(C(C)C)cc2)n1	i	i	-1.3	i	i	x	x	x
CC1CC(C)CN(S(=O)(=O)c2ccc(NC(=O)C3COc4ccccc4O3)cc2)C1 (configuration not stated)	i	i	-0.25	i	i	i	i	i
COc1ccc(NC2CCCN(C(=O)CCOc3ccccc3)C2)cc1 (configuration not stated)	i	i	-0.47	i	i	i	i	i
CN(C)CC/C=C1\c2ccccc2Sc2cc(F)c(Cl)cc21	i	i	-4.8*	i	i	i	49%*	i
CCC(C)NC(=O)c1ccccc1NC(=O)c1ccc(CSc2ccc(C)cc2)cc1 (configuration not stated)	i	i	-0.8	i	i	i	i	i
CCCCn1c(SCc2nc3ccccc3s2)nc2ccccc2c1=O	i	i	0.04	-12*	i	68%*	i	40%*
CC1Cc2nc(SCC(=O)N3CCN(c4ccccc4)CC3)n(CCc3ccccc3)c(=O)c2S1 (configuration not stated)	i	i	2.3	i	i	i	i	i
CCOc1ccccc1N1CCN(S(=O)(=O)c2ccc(Cl)s2)CC1	i	i	0.92	i	i	i	i	i
O=C(CCS(=O)(=O)c1ccccc1)NNC(=O)CSc1ccccc1F	x	i	x	x	i	x	x	x
CC1CCCC(C)N1C(=O)COC(=O)c1cc(Br)ccc1Cl (configuration not stated)	i	i	0	i	i	i	i	i
CN1CCN(S(=O)(=O)c2cc([N+](=O)[O-])ccc2Cl)CC1	i	i	-2.5	i	i	x	x	x
O=[N+]([O-])c1cc([N+](=O)[O-])c(Oc2ccccc2F)cc1NN1CCCCC1	i	i	0.34	i	i	x	x	x
COc1ccc(-n2c(C)nn(CCOc3ccccc3)c2=O)cc1	i	i	-1.2	i	i	x	x	x
COc1cc2ccccc2cc1C(=O)Nc1ccccc1N1CCCC1	i	i	-0.48	-9*	i	35%*	i	34%*
Cc1nn(C)cc1/C=N\NC(=O)c1ccc2c(c1)c(C)c(C)n2Cc1ccccc1	i	i	0.9	-19*	i	64%*	i	40%*
Cc1ccc(-n2c(-c3ccco3)n[nH]c2=S)cc1	i	i	0.06	i	i	x	x	x
COc1cccc(Cc2n[nH]c(=S)n2Cc2ccco2)c1	i	i	1.3	i	i	x	x	x
Cc1ccc(/C=N/NC(=O)CSc2nc3ccccc3n2Cc2ccc(Cl)cc2)o1	i	i	1.4	-21*	i	62%*	i	50%*
CC(Oc1ccc(F)cc1)C(=O)Nc1ccccc1N1CCCCC1 (configuration not stated)	i	i	-3.3	-8.5*	-21*	52%*	46%*	32%*
CCCCCN=C(N)N/N=C/c1c[nH]c2ccc(OC)cc12	i	i	-9.4	-11*	i	66%*	64%*	i
COc1ccc(OC)c(NC(=O)/C=C/c2ccc(S(=O)(=O)N3CCOCC3)cc2)c1	x	i	x	x	i	x	x	x
C(=N\Nc1nc2ccccc2[nH]1)/c1ccc2c(c1)OCO2	x	i	0.49	i	i	x	x	x
